HT1080-NT tox: qHTS for induction of synthetic lethality in tumor cells producing 2HG: qHTS for the HT-1080-NT fibrosarcoma cell line; actives 1.6% (n = 360,000); HT-1080-NT fibrosarcoma viability, CellTiter-Glo ATP luminescence, 48 h; Potency, µM (doses to about 46.1 µM), inactives show at the top dose activity, negative = less viability, most hits filed as cytotoxic;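 note: NT is the 2HG producing partner of a matched IDH1 knockdown line; potency is the fitted concentration of half-maximal effect; 0% = DMSO-treated cells and -100% = media-only wells without cells; nearly all actives have a fitted effect of over 55% in size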
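Fibrosarcoma NT cells, 750 per well in 5% FBS RPMI, were exposed to compound for 48 hours. Viability: CellTiter-Glo luminescence.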
HT1080 IDH1KD tx: qHTS for induction of synthetic lethality in tumor cells producing 2HG: qHTS for the HT-1080-IDH1KD cell line. Potency, µM (doses to about 46.1 µM), for inactives: at the highest dose activity, negative = toxicity, usual class: cytotoxic. actives 2% (n = 360,000). AID 686971, 2013. HT-1080 IDH1 knockdown viability, ATP luminescence, 48 h;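 note: potency is the fitted concentration of half-maximal effect; 0% = DMSO wells and -100% = cell-free medium wells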
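% activity derives from luminescence (CellTiter-Glo), normalised to DMSO and no-cell wells. HT-1080-IDH1KD cells, 750/well, had 48 h compound exposure at 37 °C.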
TDP1 cell noCPT: qHTS for Inhibitors of human tyrosyl-DNA phosphodiesterase 1 (TDP1): qHTS in cells in absence of CPT. DT40 Tdp1-/- hTDP1 cells, no CPT, ATP luminescence, 48 h. Potency, µM (top dose mostly 46.2 µM), for inactives: at the highest dose activity change, negative = growth inhibition, hits mostly inhibitors. actives 15% (n = 420,000). AID 686978, 2013; note: potency is the fitted concentration of half-maximal effect; nearly all actives have a fitted effect of over 55% in size
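Seeded 400 DT40-hTDP1 cells/well (vehicle DMSO, no 20 nM CPT); pinned compounds; ≥48 hr at 37 °C; CellTiter-Glo luminescence as viability measure.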
DT40 TDP1 CPT: qHTS for Inhibitors of human tyrosyl-DNA phosphodiesterase 1 (TDP1): qHTS in cells in presence of CPT; chicken DT40 Tdp1-/-;hTDP1 cells + 20 nM CPT, ATP luminescence, 48 h; Potency, µM (doses to about 46.2 µM), for the others: at the top dose activity change, negative = growth inhibition, actives largely listed as inhibitors; actives 12% (n = 420,000); note: potency is the fitted concentration of half-maximal effect; nearly all actives have a fitted effect of over 55% in size
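Cell growth measured by CellTiter-Glo luminescence after a minimum 48 h, 37 C compound exposure with 20 nM CPT in Tdp1-knockout DT40 cells stably expressing hTDP1, seeded 400/well; qHTS titration format.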
IL1B secr inh: qHTS for Inhibitors of Inflammasome Signaling: IL-1-beta AlphaLISA Primary Screen; THP-1 LPS/ATP IL-1B secretion, AlphaLISA, 16 h; active compounds read low; activity change, % at 57.5 µM; actives 4.7% (n = 360,000); AID 743279, 2014; in the data active = activity change below about -50%; inconclusive = mostly about -30% to -49%
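Secreted IL-1B measured by AlphaLISA bead assay after 16 h compound exposure of THP-1 cells; compounds (final up to 57.5 uM) added 1 h before LPS (250 ng/mL) and ATP (1.25 mM) stimulation; lower signal means less secretion.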
* marks the source's active call; other numbers are inactive results; i = inactive; u = inconclusive; x = no result shown. In the library only some 19% were active in any assay of this set; here they are far more common. Unless noted, calls come from the whole dose curve; as a rule, active = well fitted curve in the direction sought with a large enough effect; inconclusive = small, poorly fitted or top-dose-only effect, or another doubt; inactive = no such curve, though single readings can be large; an effect the other way counts as inactive or inconclusive. Unless noted, % is set by controls: 0 for no effect and ±100 for the full control effect.

SMILES | HT1080-NT tox | HT1080 IDH1KD tx | TDP1 cell noCPT | DT40 TDP1 CPT | IL1B secr inh
O=C(CCCn1c(=O)[nH]c2ccccc2c1=O)N1CCN(c2ccccn2)CC1 | 0% | 1% | -16% | -13% | -6
Cc1ccc2nc(-c3ccc(NC(=O)CCS(=O)(=O)c4ccccc4)cc3)sc2c1 | -21% | -3% | 26µM* | u | -23
CCC(=O)N1CCCC1(C)C(=O)NCc1ccc(SC)cc1 (centres undefined) | -3% | 2% | -8% | -10% | -18
COc1ccccc1N1CCN(C(=O)c2cnc(N3CCOCC3)c3ccccc23)CC1 | x | x | 16µM* | u | x
CC=C1OC(n2cnc3c(N)ncnc32)C(O)C1O (centres undefined) | 12% | 4% | u | u | 21
CC(=O)Nc1ccc(NS(=O)(=O)c2ccc(-c3cnc(C4CC4)o3)cc2)cc1 | -9% | -6% | 6% | -26% | 3
COc1ccc(Cl)cc1-n1nnc(-c2nsc(NC(=O)c3ccccc3Cl)n2)c1C | x | x | -12% | -10% | x
CCN(C[C@H]1N[C@@](Cc2ccccc2)(C(=O)OC)[C@H]2C(=O)N(Cc3ccccc3)C(=O)[C@@H]12)S(=O)(=O)c1ccc(C(C)(C)C)cc1 | 11% | 6% | 16µM* | u | 0
Cc1cc(C)n(-c2ccc(C(=O)OCC(=O)Nc3ccc(S(N)(=O)=O)cc3)cc2)n1 | -5% | 0% | -12% | u | -1
O=C(Cn1c(=O)nc(-c2ccccc2)c2ccccc21)N1CCN(c2ccc(F)cc2)CC1 | x | x | -20% | 17% | x
CSCCCN1CCC(n2nccc2NC(=O)CCCc2ccccc2)CC1 | -6% | -2% | -26% | u | -9
Cc1ccc(S(=O)(=O)NC(C)C(c2cccs2)N2CCN(C)CC2)cc1 (centres undefined) | -10% | 0% | -12% | -14% | 0
Cc1ccc(Cn2ccc(=O)c(OCc3c(Cl)cccc3Cl)c2C)cc1 | u | u | 15µM* | 18µM* | -59*
COc1ccc(C(=O)CCC(=O)Nc2cccc(C(C)=O)c2)cc1 | x | x | -2% | 20% | x
COc1ccc(-c2noc(CCC(=O)Nc3cc(OC)ccc3OC)n2)cc1 | -10% | -19% | 21µM* | -25% | -6
CCOc1ccc(-c2nn(CC(=O)NC3CCCC3)c3c2cnc2ccc(C)cc23)cc1 | x | x | 3% | -3% | x
CC1(C(=O)Nc2cccc(C#N)c2)CCN1C(=O)C1(c2ccccc2)CC1 (centres undefined) | u | 13% | u | 5.2µM* | 21
CCCCN(C(=O)CCC(=O)Nc1cc(C)on1)C(C(=O)NC1CCCC1)c1ccc(OCC)cc1 (centres undefined) | -20% | -11% | 16µM* | u | -16
Cc1ccc(N2C(=O)C(CC(=O)Nc3ccccc3)N(CCC3=CCCCC3)C2=O)cc1 (centres undefined) | x | x | 21µM* | 16µM* | x
COc1ccc(C(CNC(=O)c2oc3ccc(Cl)cc3c2C)N2CCCCC2)cc1 (centres undefined) | 1% | 1% | 23µM* | 16µM* | 0
CC1(C)CC(N2CCN(c3ccccc3)CC2)=CC(=[N+]2CCCC2)C1 | 1.1µM* | 14µM* | 0.23µM* | 0.18µM* | -102*
Nc1nc2ccccc2cc1C(=O)NCc1ccc(Cl)cc1Cl | u | -26% | 5.8µM* | 16µM* | 30
COc1ccc(CCNC(=O)CCc2nnc(Cc3ccc4c(c3)OCO4)o2)cc1 | -8% | -4% | 18µM* | 23µM* | i
CCN(CC)S(=O)(=O)c1nnc(NC(=O)c2ccc(C(C)C)cc2)s1 | x | x | -27% | -17% | x
Cc1ccc(C)c2[nH]c(=O)c(CN(CC3CCCO3)C(=O)NC3CCCCC3)cc12 (centres undefined) | u | -15% | u | 23µM* | -26
SMILES | HT1080-NT tox | HT1080 IDH1KD tx | TDP1 cell noCPT | DT40 TDP1 CPT | IL1B secr inh
Cc1ccc(CSc2ccc3nnc(CCNS(=O)(=O)c4ccc(C)cc4)n3n2)cc1 | x | x | u | 16µM* | x
CC(=O)c1cccc(Nc2cc(C)nc3c(C)cc(C)cc23)c1 | -18% | u | 15µM* | u | -53*
O=C(COC(=O)CCC(=O)c1ccc(Cl)cc1)NC1CC1 | 12% | -1% | -10% | -10% | 2
Cc1nn(-c2ccccc2)c(C)c1C(=O)OC(C)C(=O)NC1CCCCC1C (centres undefined) | 0% | -2% | 21µM* | 13µM* | 23
Cc1ccc(C)c(NC(=O)CN(C)C(=O)c2cc(S(=O)(=O)N3CCOCC3)ccc2N2CCCC2)c1 | -4% | -10% | -28% | -17% | -1
Cc1cc(N2C(=O)C=CC2=O)c([N+](=O)[O-])cc1C | u | u | 1.8µM* | 0.82µM* | -3
Cc1c(C(=O)Nc2ccc(F)c(F)c2)oc2ccc(S(=O)(=O)N3CCCCC3)cc12 | 13% | -9% | u | 23µM* | u
Cc1ccc(N2C(=O)N(CC(=O)Nc3ccc(C)c(C)c3[N+](=O)[O-])C(=O)C2C)cc1 (centres undefined) | 5% | 7% | -15% | 0% | 38
Cn1cnnc1SCC(=O)N1N=C(c2ccc(Cl)cc2)CC1c1ccco1 (centres undefined) | 13% | 15% | -15% | u | 0
OC(COCc1ccccc1F)CN1CCCCC1 (centres undefined) | 24% | 17% | 0% | -10% | -5
O=C(Cc1c(Cl)cccc1Cl)Nc1ccc(S(=O)(=O)Nc2ncccn2)cc1 | 8% | -13% | -21% | 19% | 8
N#C/C(=C\C1CC=CCC1)c1nc2ccccc2[nH]1 (centres undefined) | u | u | u | -13% | -52*

Compound activity as filed in PubChem.
